Screening data (PubChem)
This is a sample that favours compounds with a hit; in the whole collection about 1.5% have one here.
BLM helicase inh-1 – blocks DNA unwinding by human BLM helicase; recombinant BLM DNA unwinding, fluorescence dequenching; Potency, µM (highest dose often 56.1 µM), inactives show at the top dose activity change, negative = inhibition, hits mostly inhibitors; 350,000 compounds, 0.2% hits; AID 2528;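 further: potency means the concentration at half of the fitted maximal effect; plate controls were vehicle for no effect and no enzyme for full effect; nearly all actives have a fitted effect of over 35% in size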
RECQ1 helicase – RECQ1 (human) helicase inhibition; RECQ1 DNA unwinding, red fluorescence kinetic read; Potency, µM (highest dose often 57.3 µM), without a hit: at the top dose activity, negative = inhibition, most hits filed as inhibitors; 240,000 compounds, 0.54% hits;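 further: potency means the concentration at half of the fitted maximal effect; plate controls were vehicle for no effect and no enzyme for full effect; nearly all actives have a fitted effect of over 30% in size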
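50 nM RECQ1T1 preincubated 15 min with compound in Tris pH 8.0 buffer with MgCl2, DTT, Tween-20 and 2.5 ug/ml poly(dI-dC); started with 200 nM TAMRA/BHQ-2 forked duplex and 2 mM ATP. Unwinding read as fluorescence (525/598 nm), two reads 2 h apart.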
WRN helicase inh-1 – inhibitors of human WRN helicase. 360,000 compounds, 0.46% hits. Q14191. WRN helicase unwinding, fluorescent forked duplex, kinetic. AID 651768. Potency, µM (top dose mostly 114 µM), for the others: at the top dose activity change, negative = inhibition, actives largely listed as inhibitors; further: potency means the concentration at half of the fitted maximal effect; on the % scale 0 is the no-effect control and ±100 the full control effect; nearly all actives have a fitted effect of over 55% in size
Target sequence (Q14191 whole entry, looked up): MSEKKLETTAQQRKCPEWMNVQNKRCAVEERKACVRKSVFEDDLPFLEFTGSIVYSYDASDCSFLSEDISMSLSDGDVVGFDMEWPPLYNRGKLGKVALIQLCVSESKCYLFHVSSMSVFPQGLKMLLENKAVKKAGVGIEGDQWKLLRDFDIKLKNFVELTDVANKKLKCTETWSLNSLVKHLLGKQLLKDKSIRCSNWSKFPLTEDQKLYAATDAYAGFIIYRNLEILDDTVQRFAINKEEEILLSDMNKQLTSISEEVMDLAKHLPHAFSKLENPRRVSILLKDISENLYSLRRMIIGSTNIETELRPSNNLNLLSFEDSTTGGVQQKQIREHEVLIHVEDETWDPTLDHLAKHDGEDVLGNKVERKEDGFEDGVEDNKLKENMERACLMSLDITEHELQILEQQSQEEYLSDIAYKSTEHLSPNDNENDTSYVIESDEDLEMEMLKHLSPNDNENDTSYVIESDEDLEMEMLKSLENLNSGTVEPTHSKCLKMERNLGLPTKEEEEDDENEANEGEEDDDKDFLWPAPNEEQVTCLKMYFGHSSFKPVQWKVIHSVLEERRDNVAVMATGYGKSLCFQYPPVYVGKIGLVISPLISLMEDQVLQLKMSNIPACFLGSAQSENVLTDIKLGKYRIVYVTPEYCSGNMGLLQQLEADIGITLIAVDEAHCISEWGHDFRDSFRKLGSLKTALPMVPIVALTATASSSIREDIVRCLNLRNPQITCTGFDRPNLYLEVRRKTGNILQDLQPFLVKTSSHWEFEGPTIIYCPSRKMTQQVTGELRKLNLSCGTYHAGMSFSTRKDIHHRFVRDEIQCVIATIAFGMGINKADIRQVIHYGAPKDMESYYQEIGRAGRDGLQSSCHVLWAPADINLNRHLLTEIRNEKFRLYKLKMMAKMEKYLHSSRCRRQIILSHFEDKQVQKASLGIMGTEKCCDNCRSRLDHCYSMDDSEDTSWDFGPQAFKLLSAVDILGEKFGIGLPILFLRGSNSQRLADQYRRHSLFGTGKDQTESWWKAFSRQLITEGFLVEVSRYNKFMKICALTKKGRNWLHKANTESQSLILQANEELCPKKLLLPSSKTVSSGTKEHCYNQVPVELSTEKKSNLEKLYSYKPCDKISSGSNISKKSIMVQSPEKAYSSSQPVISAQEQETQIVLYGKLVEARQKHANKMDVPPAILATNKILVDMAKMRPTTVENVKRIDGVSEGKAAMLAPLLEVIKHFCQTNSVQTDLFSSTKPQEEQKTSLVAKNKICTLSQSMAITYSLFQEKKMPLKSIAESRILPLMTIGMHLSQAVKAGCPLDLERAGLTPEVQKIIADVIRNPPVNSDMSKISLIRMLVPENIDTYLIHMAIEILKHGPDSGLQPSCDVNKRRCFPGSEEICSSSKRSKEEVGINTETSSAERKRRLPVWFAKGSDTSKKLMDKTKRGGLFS
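Enzyme (20 nM final) and test compound sit together 15 min at room temperature before substrate addition. Substrate is a single-forked duplex oligonucleotide (100 nM) labelled with fluorophore and quencher, with 2 mM ATP; helicase unwinding raises red fluorescence, read kinetically.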
FEN1 inh – inhibitors of human flap endonuclease 1; P39748; Recombinant FEN1 flap cleavage, fluorescence, 15 min; AID 588795; 390,000 compounds, 0.35% hits; Potency, µM (series often up to 114 µM), without a hit: top-dose activity change, negative = inhibition, usual class: inhibitors; further: potency means the concentration at half of the fitted maximal effect; on the % scale 0 is the no-effect control and ±100 the full control effect; nearly all actives have a fitted effect of over 65% in size
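Enzyme 10 nM, 15 min RT preincubation with compound; start with substrate 50 nM final; reads at 0 and 15 min; qHTS titration, four-parameter Hill fit.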
APE1 inh – blocks human APE1 abasic DNA cleavage; P27695; recombinant APE1, TAMRA/BHQ-2 abasic DNA cleavage fluorescence; Potency, µM (top dose mostly 65.8 µM), for inactives: at the top dose activity change, negative = inhibition, actives largely listed as inhibitors; 350,000 compounds, 0.35% hits; AID 2517;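 further: potency means the concentration at half of the fitted maximal effect; plate controls were vehicle for no effect and reference inhibitor for full effect; nearly all actives have a fitted effect of over 55% in size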
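APE1 at 0.75 nM preincubated 15 min at room temperature with compound. Reaction then started with 50 nM double-stranded THF-abasic substrate labelled with TAMRA/BHQ-2, and 525/598 nm fluorescence read kinetically. Activity taken as third-minus-first read difference, normalized to DMSO and NSC13755 controls.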
PI5P4Ka inh – blocks human PI5P4K alpha kinase activity. P48426. PI5P4Kalpha enzyme, ADP-Glo luminescence, 60 min; active compounds read low. max response, %. 330,000 compounds, 1.2% hits; active means max response of -50% or lower; inconclusive means between -30% and -50%; inactive means -30% or higher; further: value at the top dose of about 77 µM; on the % scale 0 is the no-effect control and ±100 the full control effect
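Enzyme plus substrate dispensed, test compounds pinned in, then ATP (5 microM final) added. After 60 min at RT, ADP-Glo reagent 1 for 45 min and reagent 2 for 30 min preceded luminescence imaging.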
WRN helicase inh-2 – confirmation of human WRN helicase inhibitors | 610 compounds, 63% hits | Potency, µM (doses to about 57.1 µM), for inactives: at the top dose activity, negative = inhibition, most hits filed as inhibitors | WRN helicase DNA unwinding, fluorescence kinetic | shares compounds with WRN helicase inh-1; further: potency means the concentration at half of the fitted maximal effect; nearly all actives have a fitted effect of over 65% in size
TO DNA binding – DNA binding via thiazole orange displacement. shares compounds with WRN helicase inh-1. thiazole orange DNA binding displacement, fluorescence. Potency, µM (top dose mostly 57.1 µM), inactives show at the top dose activity change, negative = inhibition, usual class: inhibitors. 610 compounds, 10% hits;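 further: drop in dye fluorescence marks compound binding to DNA; potency means the concentration at half of the fitted maximal effect; on the % scale 0 is the no-effect control and ±100 the full control effect; nearly all actives have a fitted effect of over 60% in size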
BLM helicase inh-2 – blocks human BLM helicase in WRN counterscreen; AID 720503; 610 compounds, 60% hits; shares compounds with WRN helicase inh-1; Potency, µM (series often up to 57.1 µM), inactives show at the top dose activity change, negative = inhibition, usual class: inhibitors; Recombinant BLM helicase DNA unwinding, red fluorescence; further: potency means the concentration at half of the fitted maximal effect; nearly all actives have a fitted effect of over 60% in size
Starred values were filed as active, the others as inactive; i = inactive; u = inconclusive; x = no result shown; [ ] = remark or other dose. Unless noted, the call rests on the fitted dose curve; in most records, active means well fitted curve in the direction sought with a large enough effect; inconclusive means small, poorly fitted or top-dose-only effect, or another doubt; inactive means no such curve, though single readings can be large; an effect the other way counts as inactive or inconclusive.

SMILES	BLM helicase inh-1	RECQ1 helicase	WRN helicase inh-1	FEN1 inh	APE1 inh	PI5P4Ka inh	WRN helicase inh-2	TO DNA binding	BLM helicase inh-2
Clc1ccc(-c2nnn3c2nc(N2CCCCC2)c2ccccc23)cc1	-18%	x	x	-6%	x	x	x	x	x
O=[N+]([O-])c1ccc(-c2nn(-c3ccccc3)cc2/C=N/n2c(-c3ccncc3)n[nH]c2=S)cc1	-4%	-4%	0%	-1%	-1%	-21	x	x	x
COc1ccc(OC)c(/C=N/c2oc(-c3ccco3)c(-c3ccco3)c2C#N)c1	-4%	u	u	-13%	u	-79*	22µM*	u	6.8µM*
CCc1ccccc1NC(=O)N(C)CCc1c(C)nn(C)c1C	-1%	x	x	56%	x	x	x	x	x
COCCN1C(=O)/C(=C/c2ccc(OCc3ccc(C(=O)O)cc3)c(OC)c2)SC1=Nc1ccccc1	-13%	-3%	u	-18%	u	-2	27µM*	u	27µM*
O=C1C=C(c2c(O)ccc3ccccc23)c2ccccc2C1=O	x	x	20µM*	u	x	u	-19%	u	u
CCc1c(C)nc2cc(-c3ccccc3)[nH]n2c1=O	3%	x	1%	-9%	17%	-17	x	x	x
COc1ccc(/C=N/Nc2nc(C)cc(-c3ccccc3)n2)c(OC)c1	-2%	x	-33%	7%	19%	-3	x	x	x
Cc1cccc2sc(NC(=O)C3CCN(S(=O)(=O)c4cc([N+](=O)[O-])ccc4Cl)CC3)nc12	-4%	-3%	u	-16%	1%	u	u	u	7.6µM*
O=C1Nc2ccc3sc4ccccc4c3c2C1=O	u	25%	u	u	u	3	u	24µM*	7.6µM*
CC(=O)c1c(C)oc2ccc(NS(=O)(=O)c3ccc(O)c(C(=O)O)c3)cc12	1%	5%	-25%[57.1 µM]	-4%	-4%	-21	x	x	x
O=C1c2ccccc2C(=O)N1c1ccc(O)cc1	x	x	x	-13%	x	x	x	x	x
COC(=O)C#CC(=O)OC	3%	3%	x	x	-1%	x	x	x	x
COc1cc(N=Nc2cccc(S(N)(=O)=O)c2)c2ccccc2c1N	4µM*	i	u	45µM*	u	-29	u	u	u
CCN(CC)C(=S)SC1=CCS(=O)(=O)C1	-2%	-1%	5%[57.1 µM]	-1%	-6%	10	x	x	x
Cc1ccc(S(=O)(=O)N2CCc3cc(C(=O)Nc4c(F)cccc4F)ccc32)cc1	-3%	x	x	1%	x	x	x	x	x
O=C(N/N=C/c1cc(O)ccc1Br)c1cccnc1	0%	x	-13%	-7%	1%	0	x	x	x
O=C(N/N=C1/C(=O)c2cccc3cccc1c23)c1ccc(Cl)cc1	10µM*	i	16µM*	79µM*	0%	-20	6.1µM*	19µM*	2.2µM*
COc1cc(C)c2sc3ccccc3c(=O)c2c1NCCN(C)C	x	x	35µM*	x	x	-9	u	17µM*	u
COc1ccc(-c2cn3cccnc3n2)cc1NC(=O)Nc1cc(C)ccc1C	-12%	x	x	-16%	-8%	x	15µM*	-8%	6.8µM*
Cc1cnc(C(=O)OCC(=O)c2ccccc2)cn1	x	x	4%	-8%	1%	-8	x	x	x
C=CCN1c2ccccc2[C@]23C[C@@H](C(=O)OC)N(S(=O)(=O)c4cccs4)C2=NC(C(=O)OC)=C(C(=O)OC)[C@H]13	-2%[12.4 µM]	-8%[11.5 µM]	x	x	-4%[12.4 µM]	x	x	x	x
Nc1nnc(CC(=O)N/N=C/c2ccc(-c3ccccc3)o2)s1	-1%	-15%	-9%	-6%	3%	-4	x	x	x
O=C(N/N=C/c1ccc[nH]1)c1ccc(O)cc1	-6%	i	-8%	-16%	-3%	-25	x	x	x
CC1=C([N+](=O)[O-])C(c2ccc3c(c2)OCO3)N(C)C(=O)N1C (configuration not stated)	-6%	x	u	-8%	2%	u	-6%	-1%	-13%
SMILES	BLM helicase inh-1	RECQ1 helicase	WRN helicase inh-1	FEN1 inh	APE1 inh	PI5P4Ka inh	WRN helicase inh-2	TO DNA binding	BLM helicase inh-2
Cc1nnc(N/N=C/c2ccc(O)c([N+](=O)[O-])c2)[nH]c1=O	0%	-7%	-19%[57.1 µM]	3%	5%	8	x	x	x
CC(=O)N1N=C(c2cccc([N+](=O)[O-])c2)OC1c1ccc(Br)cc1 (configuration not stated)	-7%	-7%	-1%	-21%	0%	0	x	x	x
Clc1ccc2c(N/N=C/c3cccnc3)ccnc2c1	27%	-16%	-14%	u	-13%	-2	x	x	x
O=c1cc(N2CCNCC2)nc2sc(-c3ccncc3)nn12	x	x	x	x	x	x	6.1µM*	6.8µM*	1.2µM*
O=S(=O)(c1ccc2c(Cl)cccc2c1)N1CCN(c2nc(-c3cccs3)nc3ccccc23)CC1	x	x	x	-8%	x	x	x	x	x
COc1ccc(NC(=O)/C(Cl)=C(/Cl)S(=O)Cc2ccccc2)cn1 (configuration not stated)	-5%	-17%	32µM*	-18%	-9%	-5	u	-3%	-19%
Cc1cc(OCC(=O)Nc2ccc(N3CCN(C(=O)c4ccco4)CC3)cc2)cc(C)c1Cl	-13%	-3%	u	u	-1%	x	u	-10%	5.4µM*
O=C1NN(c2ccccc2)C(=O)/C1=C\c1coc2ccc(O)cc2c1=O	-8%	-11%	u	-8%	-2%	-68*	-22%	-11%	u
O=C(COc1ccc(/C=N/NC(=O)c2ccccc2O)cc1)Nc1ccc([N+](=O)[O-])cc1	-22%	0%	17µM*	3%	1%	0	11µM*	u	4.8µM*
Cc1nn(CCC(=O)NC(C)C)c(=O)c2nn(-c3ccccc3)c(C)c12	-1%	x	x	1%	x	x	x	x	x
